According to the supplement of paper PMC10849652:
The full data set covers some 7,900 targets. This sample favours those with a hit. About 0.6% of all pairs of compound and target were hits. Values without a mark were called inactive.

Each target was assayed with O=C1NC(=O)C(c2cnc3ccccn23)=C1c1cn2c3c(cc(F)cc13)CN(C(=O)N1CCCCC1)CC2 (assay: log2 fold change, soluble protein after heating vs DMSO (PISA); higher = thermal stabilisation; K562 cells, 10 uM, 30 min; active = over 0.2 and 3.5 SD of the protein, either way, in both replicates (recomputed)).
Method in brief: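 K562 cells at 2×10^6 cells/mL were given 10 μM compound for 30 min. Aliquots then went through 3 min of heating across 48°C-58°C, were pooled, and were extracted in PBS with 0.5% NP-40 at 4°C, and the supernatant after 21,000xg for 90 min was quantified by TMTpro 16plex LC-MS/MS with channel sums equalised. Thermal stability relative to control samples, from duplicates, is given as log2 fold change.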

UniProt Q14681, sequence (Q14681 whole entry, looked up): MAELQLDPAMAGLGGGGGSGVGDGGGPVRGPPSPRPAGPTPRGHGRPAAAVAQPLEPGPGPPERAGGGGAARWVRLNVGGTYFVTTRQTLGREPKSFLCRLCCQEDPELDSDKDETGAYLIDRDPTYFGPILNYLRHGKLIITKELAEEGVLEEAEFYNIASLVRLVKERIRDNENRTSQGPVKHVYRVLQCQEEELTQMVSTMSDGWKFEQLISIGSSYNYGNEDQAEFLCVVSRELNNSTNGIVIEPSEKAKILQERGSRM
UniProt Q7L2J0, sequence (Q7L2J0 whole entry, looked up): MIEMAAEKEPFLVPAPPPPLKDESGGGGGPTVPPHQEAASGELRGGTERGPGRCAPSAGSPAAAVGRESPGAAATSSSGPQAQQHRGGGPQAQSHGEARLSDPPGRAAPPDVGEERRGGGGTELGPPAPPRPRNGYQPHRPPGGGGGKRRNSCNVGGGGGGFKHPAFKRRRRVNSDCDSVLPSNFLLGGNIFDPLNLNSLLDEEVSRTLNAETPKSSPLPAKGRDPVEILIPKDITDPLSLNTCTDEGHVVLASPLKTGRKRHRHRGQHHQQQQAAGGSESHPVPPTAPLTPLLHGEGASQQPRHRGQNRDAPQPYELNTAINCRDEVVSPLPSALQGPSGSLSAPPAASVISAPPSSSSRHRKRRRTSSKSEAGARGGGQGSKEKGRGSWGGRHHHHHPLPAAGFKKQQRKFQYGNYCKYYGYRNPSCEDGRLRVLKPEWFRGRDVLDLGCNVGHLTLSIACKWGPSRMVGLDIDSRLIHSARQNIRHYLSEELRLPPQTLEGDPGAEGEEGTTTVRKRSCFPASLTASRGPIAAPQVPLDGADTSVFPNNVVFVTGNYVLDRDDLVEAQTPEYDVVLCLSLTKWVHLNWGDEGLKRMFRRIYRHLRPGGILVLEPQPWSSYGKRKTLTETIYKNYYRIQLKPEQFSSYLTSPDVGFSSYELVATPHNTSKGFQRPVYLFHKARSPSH
UniProt P53778, sequence (P53778 whole entry, looked up): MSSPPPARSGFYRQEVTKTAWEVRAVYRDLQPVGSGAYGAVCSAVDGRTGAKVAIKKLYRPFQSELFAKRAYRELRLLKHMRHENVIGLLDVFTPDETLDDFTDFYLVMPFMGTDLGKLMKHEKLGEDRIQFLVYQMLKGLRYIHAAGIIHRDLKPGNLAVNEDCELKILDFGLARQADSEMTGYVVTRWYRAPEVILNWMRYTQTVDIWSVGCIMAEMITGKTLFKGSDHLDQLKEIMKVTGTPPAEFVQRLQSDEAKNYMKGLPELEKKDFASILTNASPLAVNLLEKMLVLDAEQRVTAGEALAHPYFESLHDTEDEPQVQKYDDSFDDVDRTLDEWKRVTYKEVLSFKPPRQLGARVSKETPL
UniProt Q9C0E8, sequence (Q9C0E8 whole entry, looked up): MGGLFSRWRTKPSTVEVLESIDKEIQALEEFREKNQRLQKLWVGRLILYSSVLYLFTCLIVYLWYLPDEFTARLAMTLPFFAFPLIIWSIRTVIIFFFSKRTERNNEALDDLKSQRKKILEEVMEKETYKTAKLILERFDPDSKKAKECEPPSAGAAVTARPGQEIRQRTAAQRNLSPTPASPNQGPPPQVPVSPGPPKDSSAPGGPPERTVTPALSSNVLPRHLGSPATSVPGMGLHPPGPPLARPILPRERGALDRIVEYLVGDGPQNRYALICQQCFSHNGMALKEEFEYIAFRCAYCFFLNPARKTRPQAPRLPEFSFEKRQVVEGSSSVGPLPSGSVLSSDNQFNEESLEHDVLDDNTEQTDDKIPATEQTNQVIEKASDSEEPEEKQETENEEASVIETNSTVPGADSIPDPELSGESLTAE
UniProt O43318, sequence (O43318 whole entry, looked up): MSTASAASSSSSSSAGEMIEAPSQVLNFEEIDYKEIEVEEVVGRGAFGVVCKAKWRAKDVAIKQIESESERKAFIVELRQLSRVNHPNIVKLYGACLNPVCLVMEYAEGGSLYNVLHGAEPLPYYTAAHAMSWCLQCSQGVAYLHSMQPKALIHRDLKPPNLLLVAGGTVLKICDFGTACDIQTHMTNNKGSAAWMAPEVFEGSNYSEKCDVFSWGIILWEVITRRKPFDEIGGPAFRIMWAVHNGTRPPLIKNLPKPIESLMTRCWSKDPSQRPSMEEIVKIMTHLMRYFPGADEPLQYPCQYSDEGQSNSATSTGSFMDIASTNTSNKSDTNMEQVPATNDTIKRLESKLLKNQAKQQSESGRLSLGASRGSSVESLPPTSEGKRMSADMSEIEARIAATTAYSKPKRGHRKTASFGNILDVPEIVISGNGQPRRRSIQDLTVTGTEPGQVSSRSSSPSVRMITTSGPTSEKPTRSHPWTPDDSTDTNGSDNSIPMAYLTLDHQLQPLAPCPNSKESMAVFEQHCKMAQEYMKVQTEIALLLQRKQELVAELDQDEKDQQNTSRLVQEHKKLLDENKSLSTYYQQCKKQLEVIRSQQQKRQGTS
UniProt O43766, sequence (O43766 whole entry, looked up): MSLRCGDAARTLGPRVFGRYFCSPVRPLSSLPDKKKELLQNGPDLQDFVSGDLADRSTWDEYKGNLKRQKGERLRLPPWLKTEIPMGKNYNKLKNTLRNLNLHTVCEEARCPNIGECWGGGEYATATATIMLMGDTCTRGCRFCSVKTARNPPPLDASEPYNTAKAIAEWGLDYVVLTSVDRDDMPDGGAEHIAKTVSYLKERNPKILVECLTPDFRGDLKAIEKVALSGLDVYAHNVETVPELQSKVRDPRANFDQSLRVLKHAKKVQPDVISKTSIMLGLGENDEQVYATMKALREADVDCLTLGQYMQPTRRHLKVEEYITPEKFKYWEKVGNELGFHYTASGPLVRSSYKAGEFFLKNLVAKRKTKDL
UniProt Q16891, sequence (Q16891 whole entry, looked up): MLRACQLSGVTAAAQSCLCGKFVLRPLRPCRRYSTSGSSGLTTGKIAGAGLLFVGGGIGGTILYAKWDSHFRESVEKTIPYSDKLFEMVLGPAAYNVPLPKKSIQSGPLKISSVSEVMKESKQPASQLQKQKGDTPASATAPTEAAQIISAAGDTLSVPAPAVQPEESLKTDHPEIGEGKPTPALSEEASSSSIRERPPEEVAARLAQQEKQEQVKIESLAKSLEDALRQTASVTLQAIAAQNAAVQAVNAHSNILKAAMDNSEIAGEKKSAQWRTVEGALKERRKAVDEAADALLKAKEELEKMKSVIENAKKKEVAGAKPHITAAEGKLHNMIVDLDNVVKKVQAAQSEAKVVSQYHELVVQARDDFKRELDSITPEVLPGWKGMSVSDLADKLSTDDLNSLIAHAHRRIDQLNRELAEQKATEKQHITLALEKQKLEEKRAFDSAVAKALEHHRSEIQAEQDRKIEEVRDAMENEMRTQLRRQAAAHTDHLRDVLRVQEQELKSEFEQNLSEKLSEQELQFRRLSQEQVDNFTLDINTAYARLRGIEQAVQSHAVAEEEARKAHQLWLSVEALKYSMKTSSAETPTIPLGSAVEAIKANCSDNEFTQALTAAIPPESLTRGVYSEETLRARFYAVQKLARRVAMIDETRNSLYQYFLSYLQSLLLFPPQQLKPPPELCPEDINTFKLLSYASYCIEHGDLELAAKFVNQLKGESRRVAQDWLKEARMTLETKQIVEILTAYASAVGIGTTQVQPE
UniProt Q9UIQ6, sequence (Q9UIQ6 whole entry, looked up): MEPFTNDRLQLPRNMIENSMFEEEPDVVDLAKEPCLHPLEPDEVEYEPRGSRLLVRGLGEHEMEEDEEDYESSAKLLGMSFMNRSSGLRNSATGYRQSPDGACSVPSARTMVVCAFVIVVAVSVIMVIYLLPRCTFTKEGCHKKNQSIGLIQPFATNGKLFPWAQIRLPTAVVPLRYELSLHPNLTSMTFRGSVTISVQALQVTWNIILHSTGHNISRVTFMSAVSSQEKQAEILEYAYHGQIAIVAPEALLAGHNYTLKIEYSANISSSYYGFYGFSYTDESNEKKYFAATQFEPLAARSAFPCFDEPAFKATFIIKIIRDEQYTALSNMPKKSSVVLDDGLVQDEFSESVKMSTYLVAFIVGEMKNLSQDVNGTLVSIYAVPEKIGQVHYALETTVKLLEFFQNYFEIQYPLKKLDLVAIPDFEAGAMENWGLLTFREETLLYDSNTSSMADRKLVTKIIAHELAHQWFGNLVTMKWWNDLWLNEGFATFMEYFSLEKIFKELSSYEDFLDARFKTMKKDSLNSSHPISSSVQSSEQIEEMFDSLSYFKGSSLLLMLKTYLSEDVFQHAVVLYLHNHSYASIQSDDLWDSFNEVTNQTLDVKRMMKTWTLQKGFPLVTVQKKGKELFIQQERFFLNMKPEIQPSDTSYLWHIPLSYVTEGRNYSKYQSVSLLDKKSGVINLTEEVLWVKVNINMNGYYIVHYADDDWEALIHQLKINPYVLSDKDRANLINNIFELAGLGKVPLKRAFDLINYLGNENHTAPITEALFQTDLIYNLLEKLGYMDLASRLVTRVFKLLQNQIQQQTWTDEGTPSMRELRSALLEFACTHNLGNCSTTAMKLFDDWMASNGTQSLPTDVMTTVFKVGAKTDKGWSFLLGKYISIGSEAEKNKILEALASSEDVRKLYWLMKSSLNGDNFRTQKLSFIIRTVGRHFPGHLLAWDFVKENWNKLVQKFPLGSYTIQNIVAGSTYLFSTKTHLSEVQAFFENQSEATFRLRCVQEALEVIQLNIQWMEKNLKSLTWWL
UniProt Q08431, sequence (Q08431 whole entry, looked up): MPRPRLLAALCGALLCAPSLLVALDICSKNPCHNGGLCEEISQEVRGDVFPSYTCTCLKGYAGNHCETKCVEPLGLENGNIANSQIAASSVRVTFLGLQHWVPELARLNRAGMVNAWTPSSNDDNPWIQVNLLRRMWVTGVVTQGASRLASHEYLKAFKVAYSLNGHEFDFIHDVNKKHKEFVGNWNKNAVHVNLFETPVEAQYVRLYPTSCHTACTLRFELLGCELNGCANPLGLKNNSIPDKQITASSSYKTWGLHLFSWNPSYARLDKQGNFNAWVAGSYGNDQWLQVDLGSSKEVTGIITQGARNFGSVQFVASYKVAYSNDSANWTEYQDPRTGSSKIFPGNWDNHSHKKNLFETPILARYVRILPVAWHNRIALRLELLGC

In order of rising log2 fold change:
1. KHDC4 (UniProt Q7Z7F0)  -0.155
2. MAPKAPK3 (UniProt Q16644)  -0.141
3. KCTD2 (UniProt Q14681)  -0.121
4. MCL1 (UniProt Q07820)  -0.112
5. MICOS13 (UniProt Q5XKP0)  -0.106
6. LMNB1 (UniProt P20700)  -0.105
7. LPCAT3 (UniProt Q6P1A2)  -0.091
8. LMBRD2 (UniProt Q68DH5)  -0.09
9. LEMD3 (UniProt Q9Y2U8)  -0.077
10. LIMD1 (UniProt Q9UGP4)  -0.06
11. MAP2K2 (UniProt P36507)  -0.055
12. LNPK (UniProt Q9C0E8)  -0.051
13. IPO13 (UniProt O94829)  -0.046
14. MAPK8 isoform 3 (UniProt P45983)  -0.044
15. KIF1B isoform 4 (UniProt O60333)  -0.037
16. MDN1 (UniProt Q9NU22)  -0.032
17. MAP3K4 isoform 2 (UniProt Q9Y6R4)  -0.029
18. MGST3 (UniProt O14880)  -0.025
19. KRAS isoform 2 (UniProt P01116)  -0.019
20. MEPCE (UniProt Q7L2J0)  -0.019
21. MARK3 (UniProt P27448)  -0.017
22. LMF2 (UniProt Q9BU23)  -0.016
23. MAGOHB (UniProt Q96A72)  0.002
24. LUC7L2 (UniProt Q9Y383)  0.002
25. LNPEP (UniProt Q9UIQ6)  0.004
26. MFGE8 (UniProt Q08431)  0.007
27. MICU1 isoform 3 (UniProt Q9BPX6)  0.027
28. MAGI1 (UniProt Q96QZ7)  0.035
29. LTN1 isoform 3 (UniProt O94822)  0.037
30. LIAS (UniProt O43766)  0.062
31. IMMT isoform 2 (UniProt Q16891)  0.064
32. KPNA6 (UniProt O60684)  0.067
33. KPNB1 (UniProt Q14974)  0.068
34. LUC7L3 (UniProt O95232)  0.086
35. MAP3K7 (UniProt O43318)  0.091
36. MAP4 (UniProt E7EVA0)  0.106
37. KEAP1 (UniProt Q14145)  0.143
38. ILF2 (UniProt Q12905)  0.378

With MAPK12 (UniProt P53778) the log2 fold change was 0.348 (active).
